Assay results reported in ChEMBL document CHEMBL4513216, “Probing the Open Global Health Chemical Diversity Library for Multistage-Active Starting Points for Next-Generation Antimalarials” (ACS Infect Dis, 2020).
The whole screen tested about 69,000 compounds, of which about 8,600 (12%) showed an effect of 50% or more. What follows is part of a selection rich in strong results, with near analogues and random picks from the rest.

Each compound was assayed on Plasmodium berghei (assay: Screen against P. berghei liver stage (PbLuc), transformed with Luciferase, at 10uM). Settings: tested at 10 uM.
Format: functional, HepG2

Row | SMILES | INHIBITION
1 | CCn1cc(CN2CCC(NS(C)(=O)=O)CC2)cc1C#N | 62.4%
2 | CC(=O)Nc1ncc(-c2ccc(C)cc2)[nH]1 | 45.5%
3 | Cc1cccc(C(=O)N2C[C@@H]3C(CC(=O)Nc4cccnc4)[C@@H]3C2)n1 (some centres undefined) | 30.9%
4 | CCOc1ccc2cc(C(=O)NCCC(=O)N(C)C)[nH]c2c1 | -5.22%
5 | CCc1ncc(C(=O)NCCNc2ccncc2)s1 | 23.4%
6 | N#Cc1cccc(N2CC3(CCN(C(=O)C4CC=CC4)C3)CC2=O)c1 (centres undefined) | 13.6%
7 | CC(NC(=O)CCS(=O)(=O)C1CCCC1)c1nc(-c2ccccc2)c[nH]1 (centres undefined) | 4.81%
8 | Cc1nc(N(C)CCN(C)C)c2cnn(C)c2n1 | 29.2%
9 | CNC(=O)C1CCN(c2ncnc3c2CCN(C(=O)C2CC2)C3)C1 (centres undefined) | 57.8%
10 | CN(Cc1ccc(F)cc1)C(=O)CN1CCOC(Cn2cccn2)C1 (centres undefined) | -4.16%
11 | CCc1nn(C)c2[nH]nc(NC(=O)c3cccnc3NC(C)C)c12 | 36.3%
12 | Cc1ccc(CNCc2cccc3cccnc23)c(OC2CCOC2)c1 (centres undefined) | -62.1%
13 | CCCc1nnc(N2CCC(N3CCCC3)CC2)o1 | 79.8%
14 | CN(Cc1ccco1)C(=O)CN1CCCC1c1cccs1 (centres undefined) | 62.3%
15 | COc1ccc(OC2CCN(C(=O)c3ccc(C(C)=O)s3)CC2)cc1 | 71.5%
16 | CCS(=O)(=O)N1CC[C@H]2C(=O)N(Cc3cccnc3)CCO[C@H]2C1 | -7.38%
17 | Cn1cc(CN2C[C@@H]3COC[C@]3(C(=O)NCc3cccs3)C2)cn1 | 28.3%
18 | CN(C(=O)c1ccc(-n2ncc(C#N)c2N)cc1)C1CCCC1 | -8.11%
19 | COC(=O)N1CCN(Cc2ccccc2C(C)(C)C#N)CC1 | 39.2%
20 | COCCN1CCC(C(=O)N(C)CCOc2ccc(C)cc2Cl)C1 (centres undefined) | 59.3%
21 | COc1ccc(-c2cnc(CN3CCCC3Cn3cccn3)o2)cc1 (centres undefined) | -21.8%
22 | Cc1cc(NC(=O)CN2CCCC2Cn2nc(C)nc2C)n(C)n1 (centres undefined) | 38.8%
23 | Cc1ccc2nc(C(=O)N(C)[C@@H]3CC[C@@H](N4CCCC4)[C@@H]3O)cn2c1 | 1.068%

Row | SMILES | INHIBITION
24 | CCN(CC)Cc1cn2c(n1)CN(C(=O)c1cnccn1)CC2 | 37%
25 | Cc1ncc2c(n1)CN(Cc1nc(-c3ccsc3)no1)CC2 | 21%
26 | CC(C)n1[nH]c(=O)c2c1NC(=O)CC2c1cccc(O)c1 (centres undefined) | -47%
27 | CCC[C@@H]1CN(C(=O)c2ccccc2-c2ccccc2)C[C@H]1N(C)C | 31.7%
28 | COc1c(C)cnc(CN2CCC(N(C)S(C)(=O)=O)CC2)c1C | -21.9%
29 | Cn1ccnc1CN1CCC2(CC1)CCN(c1ccccc1)C2=O | 16.6%
30 | Cc1c(C(=O)N2CCC(C(=O)c3nc4ccccc4s3)CC2)cnn1C | 11.025%
31 | COc1nn(C)c2c1CCCN(S(=O)(=O)c1cccc(C)c1)C2 | 80.2%
32 | Cc1cc2[nH]c(=O)c(=O)[nH]c2cc1S(=O)(=O)NC1CCC(C)CC1 (centres undefined) | 23%
33 | COC[C@@H]1CCC[C@]12CN(S(=O)(=O)c1cccs1)CCO2 | 54.1%
34 | CC(C)OCc1ncn2c1CN(Cc1ccoc1)CCC2 | 59%
35 | CC(C)CN1CCO[C@H]2CCN(c3cnccn3)CC[C@@H]21 | 16.6%
36 | Cc1nc(CN2CCO[C@@H]3CN(Cc4ccsc4)C[C@@H]3C2)cs1 | 22.5%
37 | CC(C)COc1cncc(N(C)C2CCN(c3ncccn3)CC2)n1 | 21.2%
38 | CN(C)C(=O)N1CC2(CCN(CC3CC3)CC2)c2cc(F)ccc21 | -13.4%
39 | Cc1nc(C)c(CC(=O)Nc2nnc(C3CC3)s2)c(=O)[nH]1 | -0.18%
40 | COCCN1CC2(CCCN(C(=O)CCCc3cccs3)C2)CCC1=O (centres undefined) | 25.1%
41 | Cc1nn(C)cc1CN(C)C(=O)c1cnccn1 | 8.7%
42 | CC(C)=CCN1CCN(CCCOc2ccccc2)[C@H]2CS(=O)(=O)C[C@H]21 | -25.7%
43 | COc1ccc(-c2cnc(N(C)C)nc2C2CN(C(C)=O)CCO2)cc1 (centres undefined) | 7.52%
44 | O=C([C@H]1CC[C@@H]2[C@@H](CCN2Cc2ccsc2)O1)N1CCOCC1 | -45.5%
45 | Cc1nn(C)c(N2CCOCC2)c1CNCc1cscn1 | 27.0165%
46 | Cn1cc(C2COC3(CCN(C(=O)c4cccn4C)CC3)C2)cn1 (centres undefined) | 36.9%

Row | SMILES | INHIBITION
47 | CC(=O)NCCCC(=O)N1CCc2[nH]c(-c3ccccc3)nc2C1 | 35.8%
48 | Cc1ccccc1-c1cncc(C2CCN(Cc3ccccn3)CC2)n1 | 19.6%
49 | CSc1ccc(C2SCC(=O)Nc3c2c(=O)[nH]n3C2CCOCC2)cc1 (centres undefined) | 52.1%
50 | Cc1nc(CN2CCOCC3(CCN(c4cnccn4)CC3)C2)cs1 | -11.6%
51 | Cc1nc(C(=O)N(C)CC(=O)N(C)C)nn1-c1ccccc1C(C)C | -15.5%
52 | CC(C)Sc1ccc(C(C)NC(=O)CNS(C)(=O)=O)cc1 (centres undefined) | 38%
53 | Cc1c(CN2CCCC(O)C2)[nH]c2ccc(F)cc12 (centres undefined) | 16.5%
54 | COc1ccc(CNC2CCN(CCc3ccncc3)CC2)cc1O | -4.86%
55 | CCn1c(C2CCCN(Cc3ccc(F)cc3Cl)C2)nn(C)c1=O (centres undefined) | -36.4%
56 | CC(C)[C@H]1CN(Cc2ccccn2)C[C@@H]1NC(=O)CCS(C)(=O)=O | 28.2%
57 | CSCC(CCO)NC(=O)c1cccc(Cl)c1F (centres undefined) | 36.4%
58 | Cc1nn(C)c2ncc(CN3CCCCCC3)cc12 | 44.9%
59 | Cc1noc(C)c1CN1CCN(Cc2ccncc2)c2ncccc2C1 | 29%
60 | CC(C(=O)NCCN1CCN(C)CC1)n1cncn1 (centres undefined) | 34.7%
61 | COc1ccccc1OC1(C(=O)O)CCN(c2ncnc(C)c2C)CC1 | 55.4%
62 | CS(=O)(=O)N1C[C@H]2CCC[C@@]2(COCC2CCOCC2)C1 | 5.36%
63 | COc1cc(Br)cc(CNC2CCCNC2=O)c1O (centres undefined) | 60%
64 | Cc1cc(N2CCC(c3ncc[nH]3)CC2)c2ccccc2n1 | 41.6%
65 | COC(=O)c1cc(OCC2CCC2)cc(C(=O)NC2CCC(O)CC2)c1 (centres undefined) | 7.12%
66 | Cc1ccc(CN2CC[C@H]3O[C@@H](C(=O)N4CCCO4)CC[C@H]32)s1 | 66.9%
67 | Cc1ccc(CNC(=O)CN2CCN(CC(O)c3ccco3)CC2)cc1 (centres undefined) | -1.58%
68 | Cn1cc(CN2CCc3nc4ccccc4c(=O)n3CC2)cn1 | -10.2%
69 | O=C(CN1CCS(=O)(=O)CC1)NC1CCOc2ccccc21 (centres undefined) | -22.4%
